PubChem BioAssay (EPA / NIEHS)
Results filed as inconclusive are left out. Calls of active or inactive are those of the source. Rule for the calls: active = hit-call score of the fitted dose curve at least 0.9, where 1 is the maximum; inconclusive = response in the unintended direction; inactive = score below 0.9.

How the values were obtained:
[1] = molecular target: human Dopamine Receptor D2 (DRD2), DRD2 (gene 1813) (UniProt P14416); experiment: NVS_GPCR_hDRD2s: NovaScreen (NVS) G Protein-Coupled Receptor Assay for human Dopamine Receptor D2 (DRD2) (AID 2283266)
Sequence of human Dopamine Receptor D2 (DRD2), DRD2 (gene 1813) (P14416 whole entry, looked up): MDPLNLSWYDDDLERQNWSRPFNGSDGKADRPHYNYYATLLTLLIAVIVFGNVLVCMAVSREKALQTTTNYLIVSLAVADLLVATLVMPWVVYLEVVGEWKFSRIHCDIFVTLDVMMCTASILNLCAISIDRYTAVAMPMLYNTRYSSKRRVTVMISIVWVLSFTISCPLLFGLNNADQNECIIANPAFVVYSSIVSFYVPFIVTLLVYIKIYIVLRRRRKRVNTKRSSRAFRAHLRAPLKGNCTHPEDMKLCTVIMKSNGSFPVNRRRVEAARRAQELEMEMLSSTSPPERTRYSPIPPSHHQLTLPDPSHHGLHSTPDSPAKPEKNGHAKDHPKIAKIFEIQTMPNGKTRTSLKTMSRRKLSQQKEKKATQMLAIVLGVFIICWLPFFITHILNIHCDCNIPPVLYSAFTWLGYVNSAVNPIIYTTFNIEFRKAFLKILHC
How it was run: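 Test compound (25 uM, duplicate in the primary screen; concentration series at follow-up) competed with radioligand for human DRD2 in CHO-derived membrane protein. Filter-based scintillation counting was done 1.5 hours after dosing, with loss of signal analysed against DMSO.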

[2] = molecular target: human Endothelin Receptor Type B (ETB), EDNRB (gene 1910) (UniProt P24530); experiment: NVS_GPCR_hETB: NovaScreen (NVS) G Protein-Coupled Receptor Assay for human Endothelin Receptor Type B (ETB) (AID 2283267)
How it was run: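 Filter-based scintillation readout of radioligand displacement, 4 h, using membranes from human astrocytoma cells. Actives from a 25 uM duplicate screen were retested in concentration-response (top 50 uM) relative to DMSO baseline.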

[3] = molecular target: human Neurokinin, NK2 Receptor, TACR2 (gene 6865) (UniProt P21452); experiment: NVS_GPCR_hNK2: NovaScreen (NVS) G Protein-Coupled Receptor Assay for human Neurokinin, NK2 Receptor (AID 2283278);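 note: actives reduce bound radioligand signal relative to DMSO baseline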
Sequence of human Neurokinin, NK2 Receptor, TACR2 (gene 6865) (P21452 whole entry, looked up): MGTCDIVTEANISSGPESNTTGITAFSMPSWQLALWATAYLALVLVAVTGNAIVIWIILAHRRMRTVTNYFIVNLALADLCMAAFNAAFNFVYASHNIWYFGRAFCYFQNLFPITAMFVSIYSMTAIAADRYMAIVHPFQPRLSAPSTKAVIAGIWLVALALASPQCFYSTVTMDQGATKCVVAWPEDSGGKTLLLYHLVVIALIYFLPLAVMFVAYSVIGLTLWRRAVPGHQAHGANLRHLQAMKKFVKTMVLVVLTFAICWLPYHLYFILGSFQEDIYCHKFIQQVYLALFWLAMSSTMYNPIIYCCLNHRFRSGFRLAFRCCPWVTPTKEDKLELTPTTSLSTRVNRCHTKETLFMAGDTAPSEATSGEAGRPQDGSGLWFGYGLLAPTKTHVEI
How it was run: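 Test chemicals displace a radioligand from receptor prepared from CHO cells in a cell-free format, read after 4 hours by scintillation counting on filters. Screening starts at 25 uM in duplicate, and active chemicals then go to concentration series.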

[4] = molecular target: human Thromboxane A2 Receptor (TXA2), TBXA2R (gene 6915) (UniProt P21731); experiment: NVS_GPCR_hTXA2: NovaScreen (NVS) G Protein-Coupled Receptor Assay for human Thromboxane A2 Receptor (TXA2) (AID 2283282);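 note: actives reduce bound radioligand signal relative to DMSO baseline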
Sequence of human Thromboxane A2 Receptor (TXA2), TBXA2R (gene 6915) (P21731 whole entry, looked up): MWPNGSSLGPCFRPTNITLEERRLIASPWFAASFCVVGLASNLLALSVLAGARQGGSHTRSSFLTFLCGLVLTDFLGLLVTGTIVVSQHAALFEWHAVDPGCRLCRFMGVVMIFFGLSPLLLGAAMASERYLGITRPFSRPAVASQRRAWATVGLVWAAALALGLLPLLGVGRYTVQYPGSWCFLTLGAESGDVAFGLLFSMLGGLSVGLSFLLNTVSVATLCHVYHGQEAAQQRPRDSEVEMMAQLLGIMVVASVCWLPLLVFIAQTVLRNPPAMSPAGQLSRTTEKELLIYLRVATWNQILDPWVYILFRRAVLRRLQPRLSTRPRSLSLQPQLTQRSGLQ
How it was run: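 Cell-free radioligand binding on membrane protein from human platelets; radioligand displacement read by filter-based scintillation counting after 1 h. Primary screen in duplicate at 25 uM, actives then run in concentration series; loss of signal versus DMSO.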

[5] = molecular target: human Orphanin, Opioid Related Nociceptin Receptor 1 (ORL1), OPRL1 (gene 4987) (UniProt P41146); experiment: NVS_GPCR_hORL1: NovaScreen (NVS) G Protein-Coupled Receptor Assay for human Orphanin, Opioid Related Nociceptin Receptor 1 (ORL1) (AID 2283283)
Sequence of human Orphanin, Opioid Related Nociceptin Receptor 1 (ORL1), OPRL1 (gene 4987) (P41146 whole entry, looked up): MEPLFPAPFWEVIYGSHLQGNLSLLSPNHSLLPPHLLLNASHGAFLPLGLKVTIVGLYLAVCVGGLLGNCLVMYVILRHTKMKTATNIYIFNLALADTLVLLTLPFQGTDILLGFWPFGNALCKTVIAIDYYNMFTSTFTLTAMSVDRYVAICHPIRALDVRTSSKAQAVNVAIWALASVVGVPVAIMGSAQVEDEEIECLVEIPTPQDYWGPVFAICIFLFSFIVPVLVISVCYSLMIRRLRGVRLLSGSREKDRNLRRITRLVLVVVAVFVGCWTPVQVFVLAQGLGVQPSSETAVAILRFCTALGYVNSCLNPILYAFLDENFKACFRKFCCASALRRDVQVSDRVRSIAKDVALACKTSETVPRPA
How it was run: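 Cell-free binding using HEK293-derived receptor protein: radioligand displacement measured by filter scintillation 1 hour after dosing. Primary testing at 25 uM in duplicate, followed by singleton concentration series up to 50 uM; DMSO served as negative control.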

[6] = molecular target: human Dopamine Receptor D4.4 (DRD4.4), DRD4 (gene 1815) (UniProt P21917); experiment: NVS_GPCR_hDRD4.4: NovaScreen (NVS) G Protein-Coupled Receptor Assay for human Dopamine Receptor D4.4 (DRD4.4) (AID 2283264)
How it was run: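 Filter-binding assay with a tritiated or iodinated ligand, cell-free receptor prepared from CHO, 1 hour. Loss of bound radioactivity versus DMSO; single 25 uM duplicate screen, then concentration-response for actives.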

[7] = molecular target: human Endothelin Receptor Type A (ETA), EDNRA (gene 1909) (UniProt P25101); experiment: NVS_GPCR_hETA: NovaScreen (NVS) G Protein-Coupled Receptor Assay for human Endothelin Receptor Type A (ETA) (AID 2283265)
How it was run: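 Binding of radioligand to membrane protein extracted from SH-SY5Y cells was read by filtration and scintillation after 3 h. Compounds were screened at 25 uM in duplicate, with hits followed up in singleton concentration series to 50 uM.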

[8] = molecular target: D(1A) dopamine receptor (Homo sapiens) (UniProt P21728); experiment: NVS_GPCR_hDRD1: NovaScreen (NVS) G Protein-Coupled Receptor Assay for human Dopamine Receptor D1 (DRD1) (AID 2283269)
Sequence of D(1A) dopamine receptor (Homo sapiens) (P21728 whole entry, looked up): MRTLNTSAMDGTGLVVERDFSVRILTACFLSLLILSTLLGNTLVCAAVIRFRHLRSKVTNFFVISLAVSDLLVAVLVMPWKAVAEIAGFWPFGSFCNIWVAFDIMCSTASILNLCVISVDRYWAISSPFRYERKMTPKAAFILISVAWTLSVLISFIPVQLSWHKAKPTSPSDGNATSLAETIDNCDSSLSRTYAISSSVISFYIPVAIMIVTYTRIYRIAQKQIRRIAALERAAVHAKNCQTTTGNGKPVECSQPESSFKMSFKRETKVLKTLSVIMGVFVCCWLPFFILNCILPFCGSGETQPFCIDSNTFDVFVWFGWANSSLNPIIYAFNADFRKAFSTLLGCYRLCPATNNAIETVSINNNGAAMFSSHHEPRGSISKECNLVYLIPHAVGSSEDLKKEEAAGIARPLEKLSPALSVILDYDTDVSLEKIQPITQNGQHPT
How it was run: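 Extracted HEK293 DRD1 is incubated 1 h with compound and a tritiated or iodinated radioligand, then filtered and counted. Screening runs 25 uM in duplicate with on-plate positive and negative controls.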

[9] = molecular target: Muscarinic acetylcholine receptor M1 (Homo sapiens) (UniProt P11229); experiment: NVS_GPCR_hM1: NovaScreen (NVS) G Protein-Coupled Receptor Assay for human Muscarinic, M1 Receptor (AID 2283270)
Sequence of Muscarinic acetylcholine receptor M1 (Homo sapiens) (P11229 whole entry, looked up): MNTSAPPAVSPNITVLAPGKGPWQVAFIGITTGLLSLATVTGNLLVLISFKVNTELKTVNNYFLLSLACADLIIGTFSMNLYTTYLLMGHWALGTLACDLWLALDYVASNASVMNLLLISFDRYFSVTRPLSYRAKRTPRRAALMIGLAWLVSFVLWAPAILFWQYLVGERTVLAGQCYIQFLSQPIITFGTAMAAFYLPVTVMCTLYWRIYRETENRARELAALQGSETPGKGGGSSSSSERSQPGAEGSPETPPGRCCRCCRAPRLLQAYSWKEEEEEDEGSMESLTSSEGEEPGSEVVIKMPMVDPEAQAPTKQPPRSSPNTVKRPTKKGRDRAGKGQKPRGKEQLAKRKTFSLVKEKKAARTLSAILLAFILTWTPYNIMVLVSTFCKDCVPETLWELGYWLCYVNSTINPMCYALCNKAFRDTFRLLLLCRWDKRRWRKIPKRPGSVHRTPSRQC
How it was run: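 Actives from a duplicate 25 uM single-point screen were retested in concentration series. Binding measured as displacement of a radioligand from CHO-derived receptor preparation, 1 h incubation, filtration and scintillation counting, analysed as signal loss against DMSO.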

[10] = molecular target: Muscarinic acetylcholine receptor M3 (Homo sapiens) (UniProt P20309); experiment: NVS_GPCR_hM3: NovaScreen (NVS) G Protein-Coupled Receptor Assay for human Muscarinic, M3 Receptor (AID 2283272)
Sequence of Muscarinic acetylcholine receptor M3 (Homo sapiens) (P20309 whole entry, looked up): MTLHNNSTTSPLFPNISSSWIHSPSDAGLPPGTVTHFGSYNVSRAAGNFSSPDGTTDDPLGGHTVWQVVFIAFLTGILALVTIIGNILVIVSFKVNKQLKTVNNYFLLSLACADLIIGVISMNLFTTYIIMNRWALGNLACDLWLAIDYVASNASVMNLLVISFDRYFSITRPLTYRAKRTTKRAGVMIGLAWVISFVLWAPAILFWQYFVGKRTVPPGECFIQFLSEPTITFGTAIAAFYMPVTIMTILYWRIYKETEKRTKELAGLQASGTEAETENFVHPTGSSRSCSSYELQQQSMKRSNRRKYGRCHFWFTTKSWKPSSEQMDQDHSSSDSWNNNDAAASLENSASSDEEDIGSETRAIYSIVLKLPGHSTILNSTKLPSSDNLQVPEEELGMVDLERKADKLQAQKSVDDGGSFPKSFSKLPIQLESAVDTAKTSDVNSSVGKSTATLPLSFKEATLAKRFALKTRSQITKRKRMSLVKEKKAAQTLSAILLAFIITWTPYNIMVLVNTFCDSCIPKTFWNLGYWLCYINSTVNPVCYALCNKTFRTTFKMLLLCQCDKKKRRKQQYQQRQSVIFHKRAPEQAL
How it was run: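 Radioligand displacement binding on human M3 receptor in CHO-derived membranes, 1 h incubation, filter-based scintillation counting. Primary screen in duplicate at 25 uM; actives followed up in concentration series; loss of signal versus DMSO.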

[11] = molecular target: Muscarinic acetylcholine receptor M2 (Homo sapiens) (UniProt P08172); experiment: NVS_GPCR_hM2: NovaScreen (NVS) G Protein-Coupled Receptor Assay for human Muscarinic, M2 Receptor (AID 2283273)
Sequence of Muscarinic acetylcholine receptor M2 (Homo sapiens) (P08172 whole entry, looked up): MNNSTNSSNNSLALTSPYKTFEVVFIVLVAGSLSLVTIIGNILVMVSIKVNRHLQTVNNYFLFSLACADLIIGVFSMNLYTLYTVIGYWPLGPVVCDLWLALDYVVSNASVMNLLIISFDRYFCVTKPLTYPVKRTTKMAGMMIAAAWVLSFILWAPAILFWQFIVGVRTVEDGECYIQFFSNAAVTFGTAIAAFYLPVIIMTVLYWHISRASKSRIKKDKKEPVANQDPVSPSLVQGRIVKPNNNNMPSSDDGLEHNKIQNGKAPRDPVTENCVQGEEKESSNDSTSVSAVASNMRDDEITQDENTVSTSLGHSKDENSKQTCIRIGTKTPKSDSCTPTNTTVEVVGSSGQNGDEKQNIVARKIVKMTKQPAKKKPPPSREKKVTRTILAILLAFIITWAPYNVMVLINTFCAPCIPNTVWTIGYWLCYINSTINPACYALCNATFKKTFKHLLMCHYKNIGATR
How it was run: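 Radioligand competition binding, cell-free, receptor from CHO; 1 h incubation; scintillation detection. Primary testing at 25 uM in duplicate.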

[12] = molecular target: human Muscarinic, M4 Receptor, CHRM4 (gene 1132) (UniProt P08173); experiment: NVS_GPCR_hM4: NovaScreen (NVS) G Protein-Coupled Receptor Assay for human Muscarinic, M4 Receptor (AID 2283274)
Sequence of human Muscarinic, M4 Receptor, CHRM4 (gene 1132) (P08173 whole entry, looked up): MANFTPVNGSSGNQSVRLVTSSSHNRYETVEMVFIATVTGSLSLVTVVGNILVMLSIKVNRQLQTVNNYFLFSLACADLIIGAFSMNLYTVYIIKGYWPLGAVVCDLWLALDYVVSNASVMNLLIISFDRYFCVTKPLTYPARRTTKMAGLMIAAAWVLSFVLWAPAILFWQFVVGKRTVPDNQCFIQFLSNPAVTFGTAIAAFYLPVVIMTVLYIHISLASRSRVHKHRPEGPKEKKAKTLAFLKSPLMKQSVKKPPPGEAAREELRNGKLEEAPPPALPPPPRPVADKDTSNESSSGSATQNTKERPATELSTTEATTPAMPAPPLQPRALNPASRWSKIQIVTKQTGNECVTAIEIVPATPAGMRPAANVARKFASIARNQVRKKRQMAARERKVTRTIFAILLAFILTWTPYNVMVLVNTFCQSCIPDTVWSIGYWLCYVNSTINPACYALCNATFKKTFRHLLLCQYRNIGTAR
How it was run: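 Filter-based scintillation counting of radioligand bound to CHO-expressed human M4 preparations after 1 h; loss of signal fitted versus DMSO. Initial duplicate testing at 25 uM, concentration-response follow-up for actives.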

[13] = molecular target: Muscarinic acetylcholine receptor M5 (Homo sapiens) (UniProt P08912); experiment: NVS_GPCR_hM5: NovaScreen (NVS) G Protein-Coupled Receptor Assay for human Muscarinic, M5 Receptor (AID 2283275)
Sequence of Muscarinic acetylcholine receptor M5 (Homo sapiens) (P08912 whole entry, looked up): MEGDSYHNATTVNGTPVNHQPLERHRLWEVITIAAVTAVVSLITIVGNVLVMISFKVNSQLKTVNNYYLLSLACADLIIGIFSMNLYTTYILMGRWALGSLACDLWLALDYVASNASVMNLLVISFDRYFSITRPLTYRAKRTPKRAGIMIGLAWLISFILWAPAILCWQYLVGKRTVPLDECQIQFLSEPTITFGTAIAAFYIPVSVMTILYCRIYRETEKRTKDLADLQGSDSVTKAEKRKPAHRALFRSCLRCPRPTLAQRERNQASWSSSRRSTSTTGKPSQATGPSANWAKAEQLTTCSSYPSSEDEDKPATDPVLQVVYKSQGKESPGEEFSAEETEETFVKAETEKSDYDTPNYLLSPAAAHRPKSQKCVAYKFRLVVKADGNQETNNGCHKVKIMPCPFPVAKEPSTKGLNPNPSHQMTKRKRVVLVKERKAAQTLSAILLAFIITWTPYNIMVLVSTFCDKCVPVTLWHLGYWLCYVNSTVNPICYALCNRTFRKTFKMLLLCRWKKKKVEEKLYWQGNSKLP
How it was run: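 Chemicals passing a primary duplicate screen at 25 uM were run as singleton concentration series, maximum 50 uM. Displacement of a specific radioligand from CHO-extracted receptor was read by filter scintillation after 1 h, relative to DMSO.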

[14] = molecular target: human Neuropeptide Receptor Y1 (NPY1), NPY1R (gene 4886) (UniProt P25929); experiment: NVS_GPCR_hNPY1: NovaScreen (NVS) G Protein-Coupled Receptor Assay for human Neuropeptide Receptor Y1 (NPY1) (AID 2283276)
How it was run: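 Displacement of specific radioligand from NPY1 receptor of SK-N-MC origin, read by filtration and scintillation after 1 h. Compounds first tested at 25 uM in duplicate, then actives in concentration series; signal loss relative to DMSO.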

[15] = molecular target: Neuropeptide Y receptor type 2 (Homo sapiens) (UniProt P49146); experiment: NVS_GPCR_hNPY2: NovaScreen (NVS) G Protein-Coupled Receptor Assay for human Neuropeptide Receptor Y2 (NPY2) (AID 2283277)
How it was run: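 Chemicals were first tested in duplicate at 25 uM, then actives in singleton concentration series to 50 uM. Tracer binding to SK-N-MC-derived protein measured cell-free after 1 h via filter scintillation; signal loss relative to DMSO.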

[16] = molecular target: human Opioid Receptor Delta 1 (Opiate D1), OPRD1 (gene 4985) (UniProt P41143); experiment: NVS_GPCR_hOpiate_D1: NovaScreen (NVS) G Protein-Coupled Receptor Assay for human Opioid Receptor Delta 1 (Opiate D1) (AID 2283280)
Sequence of human Opioid Receptor Delta 1 (Opiate D1), OPRD1 (gene 4985) (P41143 whole entry, looked up): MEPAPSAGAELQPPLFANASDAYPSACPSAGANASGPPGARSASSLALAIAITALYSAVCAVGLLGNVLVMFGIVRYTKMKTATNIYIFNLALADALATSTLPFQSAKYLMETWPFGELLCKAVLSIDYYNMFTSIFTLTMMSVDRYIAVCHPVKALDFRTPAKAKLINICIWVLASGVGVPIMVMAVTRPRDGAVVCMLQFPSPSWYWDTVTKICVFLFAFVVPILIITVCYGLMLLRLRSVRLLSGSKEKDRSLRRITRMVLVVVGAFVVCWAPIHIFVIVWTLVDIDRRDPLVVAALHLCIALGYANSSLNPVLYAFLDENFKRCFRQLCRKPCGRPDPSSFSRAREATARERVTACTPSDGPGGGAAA
How it was run: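 Membrane preparations from CHO cells bearing the human receptor were incubated 1 h with test chemical, and bound radioligand was counted after filtration. Actives from 25 uM duplicate screening were retested in concentration-response.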

[17] = molecular target: human Histamine 1 Receptor (H1), HRH1 (gene 3269) (UniProt P35367); experiment: NVS_GPCR_hH1: NovaScreen (NVS) G Protein-Coupled Receptor Assay for human Histamine 1 Receptor (H1) (AID 2283268)
How it was run: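 Filter-based scintillation detection of radioligand binding to human H1, 1 h incubation; chemicals screened in duplicate at 25 uM, then concentration-response; signal loss relative to DMSO taken as activity.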

[18] = molecular target: human Neurotensin Receptor (NTS), NTSR1 (gene 4923) (UniProt P30989); experiment: NVS_GPCR_hNTS: NovaScreen (NVS) G Protein-Coupled Receptor Assay for human Neurotensin Receptor (NTS) (AID 2283279)
How it was run: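 Compounds competed with a radiolabelled ligand for binding to CHO-derived human neurotensin receptor; bound signal counted after filtration, 1 h. Screened first at a single concentration of 25 uM in duplicate, then concentration series to 50 uM maximum for actives.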

SMILES: N#CC(Br)Br
- outcome [1]: inactive
- outcome [2]: inactive
- outcome [3]: inactive

SMILES: Nc1cc(Cl)cc(C(=O)O)c1Cl
- outcome [4]: inactive

SMILES: O=[N+]([O-])C(Br)(CO)CO
- AC50 [3]: 1.21 µM (active)
- AC50 [5]: 5.41 µM (active)

SMILES: [Cl-].[Cl-].[Hg+2]
- AC50 [6]: 1.76 µM (active)
- AC50 [7]: 6.76 µM (active)
- AC50 [1]: 0.354 µM (active)
- AC50 [2]: 19 µM (active)
- AC50 [8]: 0.193 µM (active)
- AC50 [9]: 1.47 µM (active)
- AC50 [10]: 0.579 µM (active)
- AC50 [11]: 1.48 µM (active)
- AC50 [12]: 4.13 µM (active)
- AC50 [13]: 0.428 µM (active)
- AC50 [14]: 14.7 µM (active)
- AC50 [15]: 8.85 µM (active)
- AC50 [3]: 0.838 µM (active)
- AC50 [16]: 0.275 µM (active)
- outcome [4]: inactive
- AC50 [5]: 0.321 µM (active)

SMILES: c1ccc(C2CO2)cc1 (stereo unspecified)
- outcome [13]: inactive

SMILES: CCCCCCCCCCCCCN1CC(C)OC(C)C1 (stereo unspecified)
- outcome [12]: inactive

SMILES: O=C(Oc1ccc(Br)cc1)N1CCN2CCC1CC2
- AC50 [9]: 12.5 µM (active)
- AC50 [10]: 19.4 µM (active)
- AC50 [11]: 16.8 µM (active)
- AC50 [12]: 15.3 µM (active)
- AC50 [13]: 15.7 µM (active)

SMILES: N#CC(Br)(Br)C(N)=O
- outcome [8]: inactive
- outcome [3]: inactive
- AC50 [5]: 41.2 µM (active)

SMILES: CCOC(=O)[C@]1(c2ccccc2)Oc2ccccc2[C@@H]1N
- AC50 [6]: 0.0481 µM (active)
- AC50 [1]: 0.0323 µM (active)
- AC50 [17]: 0.471 µM (active)
- AC50 [8]: 2.66 µM (active)
- AC50 [9]: 6.04 µM (active)
- AC50 [10]: 13.3 µM (active)
- AC50 [11]: 3.28 µM (active)
- AC50 [12]: 13.3 µM (active)
- AC50 [13]: 4.93 µM (active)
- outcome [18]: inactive
- AC50 [16]: 16.5 µM (active)

SMILES: CCCCCOC(=O)c1ccccc1C(=O)OCCCCC
- outcome [10]: inactive
- outcome [16]: inactive
- outcome [5]: inactive

SMILES: Oc1ccc2ccc3cccc4ccc1c2c34
- outcome [3]: inactive
- outcome [4]: inactive

SMILES: CC(C)(C)C(O)(CCc1ccc(Cl)cc1)Cn1cncn1 (stereo unspecified)
- AC50 [3]: 13.1 µM (active)
- outcome [4]: inactive

SMILES: Nc1ccc(N=Nc2ccccc2)cc1
- outcome [16]: inactive
